Sm TGR block – blocks Schistosoma mansoni thioredoxin glutathione reductase | purified TGR, DTNB reduction, TNB absorbance 405 nm | Q962Y6 | Potency, µM (series often up to 114 µM), without a hit: at the highest dose activity change, negative = inhibition, hits mostly inhibitors | 3% of 360,000 active; further: potency means the concentration at half of the fitted maximal effect; nearly all actives have a fitted effect of over 60% in size
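Kinetic colorimetric format: TGR-catalysed, NADPH-driven DTNB reduction monitored via TNB absorbance. Enzyme dispensed at 20 nM; compound exposure 15 min at room temperature before reaction start.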
FMDV antiviral – antivirals against foot and mouth disease virus | FMDV antiviral cell-based qHTS | Potency, µM (top dose mostly 57.9 µM), for inactives: top-dose activity change, negative = inhibition, actives largely listed as inhibitors | 1.2% of 410,000 active; calls by dose curve; tested in HEK293T cells; further: read-out not given here; potency means the concentration at half of the fitted maximal effect; nearly all actives have a fitted effect of over 45% in size
HCMV antiviral – inhibitors of human cytomegalovirus; HFF cells, HCMV-luciferase reporter, 72 h; stronger effect = lower value; activity change, negative = inhibition, % at 57.5 µM; 4.5% of 410,000 active; AID 1259415; in the data active means activity change below about -60%; inconclusive means no clear call, values can overlap the other calls; inactive means above about -39%
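Human foreskin fibroblasts infected with luciferase-reporter HCMV at MOI 1 PFU/cell, compounds at two doses. Luciferase measured 72 h post infection; normalized to buffer-only basal and Salinomycin (10uM) controls.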
VACV mCherry inh – vaccinia inhibition (mCherry reporter); Vaccinia virus mCherry reporter infection, fluorescence; Potency, µM (series often up to 36.5 µM), for the others: at the highest dose activity change, negative = inhibition, usual class: inhibitors; 0.63% of 310,000 active; calls by dose curve; tested in A549 cells; further: potency means the concentration at half of the fitted maximal effect; nearly all actives have a fitted effect of over 35% in size
VACV Venus inh – inhibitors of vaccinia virus (Venus reporter). AID 720580. Vaccinia virus Venus reporter expression, fluorescence. 0.46% of 330,000 active. Potency, µM (titrated, usually from 36.5 µM), inactives show at the highest dose activity change, negative = inhibition, actives largely listed as inhibitors; calls by dose curve; tested in A549 cells; further: potency means the concentration at half of the fitted maximal effect; nearly all actives have a fitted effect of over 30% in size
HCV inhibitor – inhibitors of hepatitis C virus infection; Huh7.5.1 HCVcc-Cre infection, luciferase reporter, 44 h; Potency, µM (top dose mostly 41.8 µM), inactives show at the top dose activity change, negative = inhibition, most hits filed as inhibitors; 3.4% of 340,000 active; AID 651820; further: potency means the concentration at half of the fitted maximal effect
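HCVcc-Cre virus at an moi near 0.5 was added right after compound to cells cultured 4 h from seeding (1,000 cells/well). Luciferase activity was determined 44 h later, 15 min after substrate addition at RT.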
Numbers without * were called inactive. In the library only some 9.3% were active in any assay of this set; here they are far more common. Unless noted, the call rests on the fitted dose curve; in most records, active means well fitted curve in the direction sought with a large enough effect; inconclusive means small, poorly fitted or top-dose-only effect, or another doubt; inactive means no such curve, though single readings can be large; an effect the other way counts as inactive or inconclusive. On the % scale 0 is the no-effect control and ±100 the full control effect.

For CCOC(=O)C1=C(C)OC(=CC=Cc2ccccc2)C1=O the results were FMDV antiviral 6%, HCMV antiviral -6, VACV mCherry inh inactive and VACV Venus inh -3%.
COC(=O)c1cccc(C(=O)NCc2nc(-c3cccc(NC(=O)c4ccoc4C)c3)oc2C)c1 was read as FMDV antiviral 22µM*, VACV mCherry inh -26% and VACV Venus inh -23%.
`Cc1ccc(N=C2NC(=O)/C(=C/c3cccnc3)S2)c(C)c1` gave Sm TGR block -3%, FMDV antiviral inconclusive, HCMV antiviral -80*, VACV mCherry inh -3%, VACV Venus inh -22% and HCV inhibitor 21%.
Screening Cc1ccc(NC(=O)/C=C\C(=O)O)c([N+](=O)[O-])c1 returned Sm TGR block inconclusive, FMDV antiviral -3%, HCMV antiviral 34, VACV mCherry inh -14%, VACV Venus inh -2% and HCV inhibitor -4%.
`Clc1ccccc1-c1nnn(Cc2ccc(-c3nn[nH]n3)cc2)n1` gave Sm TGR block -2%, FMDV antiviral 33%, HCMV antiviral -36, VACV mCherry inh -20%, VACV Venus inh -4% and HCV inhibitor 2%.
CCN1CCN(c2ncc3c(n2)CC(c2ccc(OC)c(OC)c2)CC3=O)CC1 (centres undefined) was read as Sm TGR block -5%, FMDV antiviral 20µM*, HCMV antiviral inconclusive and HCV inhibitor inconclusive.
For Cc1ccc(NC(=O)CN2C(=O)CN(C)C2=O)cc1S(=O)(=O)N1CCCCC1 the results were Sm TGR block -1%, FMDV antiviral -17%, HCMV antiviral 6, VACV mCherry inh -5%, VACV Venus inh -1% and HCV inhibitor -26%.
CC(C)=CCN1CCN(CCC2=C(C)CCCC2(C)C)CC1CCO (centres undefined) was read as Sm TGR block -21%, FMDV antiviral -14%, HCMV antiviral -66* and HCV inhibitor inconclusive.
Screening Cc1ccc(NS(=O)(=O)c2cc(NC(=O)c3ccc4c(c3)NC(=O)CS4)ccc2C)c(C)c1 returned FMDV antiviral inconclusive, HCMV antiviral inconclusive, VACV mCherry inh inactive, VACV Venus inh -12% and HCV inhibitor 11µM*.
CC(CC(=O)Nc1ccc(Cl)c(S(=O)(=O)N2CCOCC2)c1)c1ccccc1 (centres undefined) was read as Sm TGR block 15%, FMDV antiviral inconclusive, HCMV antiviral -82*, VACV mCherry inh -14%, VACV Venus inh inconclusive and HCV inhibitor 2.5µM*.
Screening CN1c2ccccc2C(C)(C)C12C=Cc1cc(O)ccc1O2 (centres undefined) returned Sm TGR block inconclusive, HCMV antiviral -38, VACV mCherry inh inactive, VACV Venus inh 63% and HCV inhibitor 5.6µM*.
Screening Cc1ccc(C(C)C)c(OCC(=O)c2c(O)c3ccccc3oc2=O)c1 returned FMDV antiviral inconclusive, HCMV antiviral -11, VACV Venus inh -28% and HCV inhibitor 3%.
Screening CSc1ccccc1-c1nnc(-c2ccccc2)o1 returned Sm TGR block -15%, FMDV antiviral -12%, HCMV antiviral 88, VACV Venus inh -5% and HCV inhibitor 8.9µM*.
Screening COc1ccccc1Cc1noc(-c2cc(Cl)ccc2OC)n1 returned Sm TGR block 9%, FMDV antiviral 10%, HCMV antiviral -38, VACV mCherry inh inactive, VACV Venus inh -9% and HCV inhibitor 7.1µM*.
For CC1(C)Oc2ccc3ccc(=O)oc3c2/C(=C/N)C1=O the results were Sm TGR block 7%, FMDV antiviral -22%, HCMV antiviral 6 and HCV inhibitor -17%.
For Cc1nn(-c2ccccc2)c(C)c1-c1nnc(-c2c(C)nn(-c3ccccc3)c2C)o1 the results were Sm TGR block 6%, FMDV antiviral 32µM*, HCMV antiviral 2, VACV mCherry inh -12%, VACV Venus inh -1% and HCV inhibitor inconclusive.
O=C(NCCN1CCC2(CC1)C(=O)NCN2c1cccc(F)c1)c1ccc2ccccc2c1 was read as FMDV antiviral -29%, HCMV antiviral -101*, VACV mCherry inh 6% and VACV Venus inh -5%.
For COc1ccc(NC(=O)c2cccc(S(=O)(=O)N(C)c3ccccc3)c2)cn1 the results were Sm TGR block -3%, FMDV antiviral 35µM*, HCMV antiviral -75*, VACV mCherry inh -25%, VACV Venus inh -14% and HCV inhibitor inconclusive.
Screening O=C(Nc1ccccc1)C1=C[C@@H](C2CCCCC2)C[C@@H](OCCCCO)O1 returned Sm TGR block -31%, FMDV antiviral -3%, HCMV antiviral inconclusive, VACV mCherry inh inactive, VACV Venus inh -22% and HCV inhibitor 0.32µM*.
`COc1ccc(NC(=O)COc2cccc(C(F)(F)F)c2)cn1` gave Sm TGR block -5%, FMDV antiviral -27%, HCMV antiviral -14, VACV mCherry inh inactive, VACV Venus inh -8% and HCV inhibitor 19%.
For C#CCn1c(S(=O)(=O)Cc2ccccc2Cl)nc(-c2ccccc2)c1-c1ccccc1 the results were Sm TGR block 1%, FMDV antiviral -17%, HCMV antiviral -70* and HCV inhibitor 5%.
Screening CCn1c(/C=C/c2ccc(F)cc2)nc2ccccc2c1=O returned Sm TGR block -2%, FMDV antiviral -19%, HCMV antiviral -36 and HCV inhibitor -4%.
For COc1cc(C(=O)NCC(c2ccco2)S(=O)(=O)c2ccccc2)cc(OC)c1OC (centres undefined) the results were Sm TGR block -13%, FMDV antiviral -11%, HCMV antiviral 184, VACV mCherry inh -1% and VACV Venus inh -4%.
COc1cccc2c1[C@@H]1CN(CCCCn3c(=O)[nH]c4c(sc5ncc(-c6ccccc6)nc54)c3=O)C[C@@H]1CO2 was read as Sm TGR block -9%, FMDV antiviral -21%, HCMV antiviral -29, VACV mCherry inh inconclusive, VACV Venus inh inconclusive and HCV inhibitor 3.5µM*.
Screening CCOc1cc(NC(=S)NCCCN2CCOCC2)c(OCC)cc1NC(=O)c1ccco1 returned Sm TGR block 35µM*, FMDV antiviral -7%, HCMV antiviral 16, VACV mCherry inh -17%, VACV Venus inh 0% and HCV inhibitor inconclusive.
COc1cccc(OCCn2cc(C(=O)c3ccco3)c3ccccc32)c1 was read as Sm TGR block inconclusive, FMDV antiviral -2%, HCMV antiviral 2, VACV mCherry inh -23%, VACV Venus inh -11% and HCV inhibitor 20µM*.

Bioassay records deposited in PubChem BioAssay by National Center for Advancing Translational Sciences (NCATS).
